Drawing on PubChem BioAssay, this text covers composite z-score and z-score for 16 compounds.

Each structure is given as a SMILES string. Activity calls are given as the source filed them.

Assay [1] relates to PRMT1 (protein arginine N-methyltransferase 1). As to the kind of experiment: small molecules binding arginine methyltransferase PRMT1 – biochemical, small-molecule microarray, 635 nm fluorescence, primary screen (AID 1088).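 Further: binding of Prmt1 protein to compounds spotted on small-molecule microarray slides.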 The conditions noted are these: higher = more signal.
Assay [2] in a line: growth effects on S. cerevisiae YJM789 – YJM789 clinical isolate, OD600, 24 h, basal, primary screen (AID 1089).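 Further: growth of clinical yeast isolate S. cerevisiae YJM 789 seeded 1000 cells per well; test concentration not given here.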 The conditions noted are these: higher = more signal, called active from +8 up or from −8 down unless noted.
Assay [3] is described as follows: S. pombe growth modifiers, basal conditions – strain 972, OD600, 24 h, no modulator, primary screen (AID 1090).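 Further: basal condition with compound alone and no growth modifier present; test concentration not given here.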 The conditions noted are these: S. pombe 972 growth; higher = more signal, called active from +8 up or from −8 down unless noted.
Assay [4] can be described thus: budding yeast growth modifiers under rapamycin – strain BY4716, OD600, 96 h, primary screen (AID 1091). Further: test concentration not given here. The conditions noted are these: S. cerevisiae BY4716 + rapamycin; higher = more signal, called active from +8 up or from −8 down unless noted.
The target in assay [5] is Torsin-1A-interacting protein 2 (Homo sapiens) (UniProt Q8NFQ8). As to the kind of experiment: small molecules binding lysate-expressed LULL1 – cell lysate, human LULL1 lysate, 635/667 nm fluorescence, primary screen (AID 1092).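 Further: probe is lysate of COS7 cells overexpressing human LULL1; score merges per-feature 667 nm fluorescence with signal-to-noise.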 To be noted: small-molecule microarray, hLULL1 lysate binding, 635 nm fluorescence; higher = more signal.
Assay [6] can be described thus: optical density change of DRC41 E. coli – strain DRC41, OD650, 24 h, E. coli filamentation project, primary screen (AID 1093).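 Further: MC1000 strain lacking acrAB efflux and sulA so SOS filamentation is blocked; test concentration not given here.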 The conditions noted are these: E. coli DRC41 growth; higher = more signal, called active from +8 up or from −8 down unless noted.
A short description of assay [7]: probe aLefty2 binding to arrayed compounds – biochemical, biotinylated probe, 635/667 nm fluorescence, primary screen (AID 1094).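 Further: score merges spot fluorescence near 667 nm with spot signal-to-noise ratio.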 To be noted: higher = more signal; small-molecule microarray, probe aLefty2, fluorescence unless noted.
Assay [8] relates to Noggin (protein binding on small-molecule microarray). As to the kind of experiment: small molecules binding Noggin protein – biochemical, 635/667 nm fluorescence, primary screen (AID 1095).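 Further: score merges 667 nm feature fluorescence with signal to noise over triplicate slides.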 The conditions noted are these: 635 nm fluorescence, higher = more signal.
Assay [9] concerns the target Neurogenic locus notch homolog protein 3 (Homo sapiens) (UniProt Q9UM47). As to the kind of experiment: small molecules binding NOTCH3 protein – biochemical, 635/667 nm fluorescence, primary screen (AID 1096). To be noted: small-molecule microarray, 635 nm fluorescence, higher = more signal.
A short description of assay [10]: probe aEGFR binding to arrayed compounds – biochemical, biotinylated probe, 635/667 nm fluorescence, primary screen (AID 1097).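 Further: probe is a biotinylated anti-EGFR antibody binding compounds printed on slides; score combines fluorescence near 667 nm and signal to noise of each spot.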 To be noted: higher = more signal; small-molecule microarray, probe aEGFR, fluorescence unless noted.

Sequence of Neurogenic locus notch homolog protein 3 (Homo sapiens) (Q9UM47 whole entry, looked up): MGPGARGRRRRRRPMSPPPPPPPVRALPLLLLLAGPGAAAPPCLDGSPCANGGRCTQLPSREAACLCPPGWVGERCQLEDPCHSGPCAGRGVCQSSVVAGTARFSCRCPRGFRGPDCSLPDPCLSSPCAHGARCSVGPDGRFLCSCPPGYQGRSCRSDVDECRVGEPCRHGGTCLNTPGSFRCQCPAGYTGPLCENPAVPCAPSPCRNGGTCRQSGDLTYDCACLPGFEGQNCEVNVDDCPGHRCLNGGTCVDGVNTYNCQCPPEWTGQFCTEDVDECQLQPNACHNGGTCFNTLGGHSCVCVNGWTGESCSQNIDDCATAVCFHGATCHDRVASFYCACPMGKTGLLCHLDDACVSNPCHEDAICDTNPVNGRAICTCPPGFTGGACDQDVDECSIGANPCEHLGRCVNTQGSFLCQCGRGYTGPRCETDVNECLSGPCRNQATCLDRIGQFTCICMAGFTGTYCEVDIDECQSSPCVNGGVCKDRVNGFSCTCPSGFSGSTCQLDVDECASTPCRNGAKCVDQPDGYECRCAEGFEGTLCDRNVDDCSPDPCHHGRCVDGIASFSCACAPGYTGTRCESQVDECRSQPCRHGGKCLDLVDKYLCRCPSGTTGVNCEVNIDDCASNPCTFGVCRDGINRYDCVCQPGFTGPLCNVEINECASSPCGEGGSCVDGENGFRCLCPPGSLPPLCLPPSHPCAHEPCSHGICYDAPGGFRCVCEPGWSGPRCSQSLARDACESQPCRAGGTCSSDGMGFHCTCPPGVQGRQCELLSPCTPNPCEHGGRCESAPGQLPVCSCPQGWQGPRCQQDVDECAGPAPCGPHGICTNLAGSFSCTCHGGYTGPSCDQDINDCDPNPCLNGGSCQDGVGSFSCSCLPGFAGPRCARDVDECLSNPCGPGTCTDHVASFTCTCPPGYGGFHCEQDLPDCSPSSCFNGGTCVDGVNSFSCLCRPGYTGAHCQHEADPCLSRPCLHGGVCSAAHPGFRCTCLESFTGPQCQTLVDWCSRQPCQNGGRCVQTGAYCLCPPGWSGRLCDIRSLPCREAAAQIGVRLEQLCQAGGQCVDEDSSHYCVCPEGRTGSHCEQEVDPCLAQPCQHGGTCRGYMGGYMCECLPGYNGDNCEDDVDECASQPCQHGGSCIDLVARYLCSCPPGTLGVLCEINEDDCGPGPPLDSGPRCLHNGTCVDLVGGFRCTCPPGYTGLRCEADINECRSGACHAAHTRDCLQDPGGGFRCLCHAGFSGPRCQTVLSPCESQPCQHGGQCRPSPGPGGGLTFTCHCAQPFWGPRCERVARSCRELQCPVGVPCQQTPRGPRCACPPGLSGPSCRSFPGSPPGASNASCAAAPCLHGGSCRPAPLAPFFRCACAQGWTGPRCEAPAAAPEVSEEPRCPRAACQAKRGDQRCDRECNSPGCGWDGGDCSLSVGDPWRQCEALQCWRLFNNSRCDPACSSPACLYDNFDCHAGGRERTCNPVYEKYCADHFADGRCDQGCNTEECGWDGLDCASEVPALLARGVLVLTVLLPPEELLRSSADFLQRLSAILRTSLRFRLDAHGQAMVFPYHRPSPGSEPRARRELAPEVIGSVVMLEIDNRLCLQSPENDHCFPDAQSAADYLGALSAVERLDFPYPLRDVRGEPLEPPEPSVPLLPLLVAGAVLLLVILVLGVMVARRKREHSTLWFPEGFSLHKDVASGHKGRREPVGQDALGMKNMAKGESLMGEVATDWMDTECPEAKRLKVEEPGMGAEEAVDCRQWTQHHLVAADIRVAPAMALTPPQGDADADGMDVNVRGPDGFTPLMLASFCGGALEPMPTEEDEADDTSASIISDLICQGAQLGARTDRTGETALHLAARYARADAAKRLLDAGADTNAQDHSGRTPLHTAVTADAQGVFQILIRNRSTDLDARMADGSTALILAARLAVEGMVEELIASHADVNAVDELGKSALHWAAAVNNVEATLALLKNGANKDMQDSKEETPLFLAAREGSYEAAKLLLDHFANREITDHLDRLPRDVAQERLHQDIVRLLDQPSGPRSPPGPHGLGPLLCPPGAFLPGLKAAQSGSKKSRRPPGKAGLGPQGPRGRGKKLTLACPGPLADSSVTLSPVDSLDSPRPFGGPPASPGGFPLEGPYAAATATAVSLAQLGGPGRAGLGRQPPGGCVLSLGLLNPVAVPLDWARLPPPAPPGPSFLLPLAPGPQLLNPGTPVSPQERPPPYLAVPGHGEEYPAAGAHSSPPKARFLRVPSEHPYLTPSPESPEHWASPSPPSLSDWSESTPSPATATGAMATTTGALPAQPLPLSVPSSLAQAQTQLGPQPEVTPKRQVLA
Sequence of Torsin-1A-interacting protein 2 (Homo sapiens) (Q8NFQ8 whole entry, looked up): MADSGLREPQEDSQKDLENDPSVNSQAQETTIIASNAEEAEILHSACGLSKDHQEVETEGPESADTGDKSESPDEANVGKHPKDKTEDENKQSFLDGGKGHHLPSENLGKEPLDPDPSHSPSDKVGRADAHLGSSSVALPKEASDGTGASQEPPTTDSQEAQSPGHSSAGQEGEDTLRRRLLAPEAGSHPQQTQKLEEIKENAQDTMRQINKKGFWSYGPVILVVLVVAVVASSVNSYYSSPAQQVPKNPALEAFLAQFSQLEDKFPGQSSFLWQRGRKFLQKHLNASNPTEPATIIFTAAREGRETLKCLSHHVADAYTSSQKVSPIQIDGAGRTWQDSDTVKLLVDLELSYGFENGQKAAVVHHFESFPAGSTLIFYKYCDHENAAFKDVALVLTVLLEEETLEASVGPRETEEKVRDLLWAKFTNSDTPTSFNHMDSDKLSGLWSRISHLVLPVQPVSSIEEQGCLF

In the case of `COC(=O)[C@H]1C(=O)c2ccccc2O[C@@](C(=O)OC)(c2ccccc2)[C@@H]1c1ccccc1`, the composite z-score in [1] was -1.47; in assay [5] it was -0.565; in [7], -0.159; in assay [8], -0.054; in assay [9] it was -1.01; in [10], -0.0093. Further, the z-score in [2] was -0.644 (inactive); in assay [3], -1.77 (inactive); in [4], 0.225 (inactive); in [6], 0.161 (inactive).

For the compound `CN1CCc2nc(CO)c(CO)cc2C1`, the composite z-score was -0.121 in assay [1]; 0.277 in assay [5]; -0.0912 in assay [7]; 0.543 in [8]; 0.765 in assay [9]; 0.0668 in assay [10]. Also, the z-score was 0.909 (inactive) in assay [2], 0.772 (inactive) in [3], 1.47 (inactive) in assay [4] and 0.077 (inactive) in [6].

As for `C=C(CC1(C(C)NP(=O)(c2ccccc2)c2ccccc2)CC1)c1ccccc1` (stereo not given), the composite z-score was 0.144 in assay [1]; 3.44 in [5]; -0.119 in [7]; -0.344 in [8]; 0.673 in assay [9]; -0.135 in assay [10]. For the same compound, the z-score was -1.47 (inactive) in assay [2], -5.37 (inactive) in assay [3], -3 (inactive) in assay [4] and -0.74 (inactive) in assay [6].

`COC(=O)[C@H]1[C@@H](O)[C@@]2(O)c3c(OC)cc(OC)cc3O[C@@]2(c2ccc(OC)cc2)[C@@H]1c1ccccc1`: the composite z-score in [1] was 0.002; in [5], 0.485; in assay [7] it was -0.221; in assay [8] it was 0.782; in assay [9], 0.708; in assay [10] it was -0.0714. For the same compound, the z-score is -0.543 (inactive) in [2], -2.36 (inactive) in assay [3], 0.118 (inactive) in assay [4] and 0.449 (inactive) in assay [6].

`COC(=O)C1(C)C=C2C(=C(C)C(=O)C2C)CN1` (stereo not given): the composite z-score is -0.289 in [1]; -0.132 in [5]; -0.0175 in assay [7]; -1 in [8]; -1.2 in assay [9]; -0.139 in [10]. In addition, the z-score is 0.957 (inactive) in assay [2], 0.437 (inactive) in [3], 1.14 (inactive) in [4] and -1.5 (inactive) in assay [6].

Regarding `COC(=O)NCC=Cc1nc(CCC=CC(=O)O[C@H]2CC3CC(=O)O[C@@H](C=CCC(C)C)C[C@@H]4CC[C@H](C)[C@@H](C[C@@H](OC)C[C@H](C2)O3)O4)co1`, the composite z-score in assay [1] was -1.35; in assay [5], -0.562; in [7], -0.174; in assay [8] it was -0.593; in [9], -2; in assay [10], -0.201. In addition, the z-score was -1.77 (inactive) in assay [2], -4.74 (inactive) in assay [3], -0.209 (inactive) in assay [4] and 0.162 (inactive) in assay [6].

On to `O=P(c1ccccc1)(c1ccccc1)N1CC2(CC2)CC(O)(c2ccccc2)C1` (stereo not given), for which the composite z-score in assay [1] was -0.25; in [5], 3.57; in assay [7], -0.0208; in assay [8], -0.62; in assay [9], 0.498; in [10], 0.066. The z-score in assay [2] is -1.51 (inactive); in assay [3], -1.4 (inactive); in assay [4] it was -1.9 (inactive); in [6], -0.0435 (inactive).

`COC(=O)[C@H]1[C@H](c2ccccc2)C(=O)[C@]2(O)c3ccccc3O[C@@]12c1ccccc1`: the composite z-score in [1] was -0.371; in assay [5] it was 0.582; in assay [7], -0.267; in assay [8], 0.372; in assay [9] it was 0.667; in assay [10], -0.12. In addition, the z-score was -1.36 (inactive) in assay [2], -0.83 (inactive) in [3], -0.713 (inactive) in assay [4] and 0.0043 (inactive) in assay [6].

In the case of `COC(=O)[C@@]1(Cc2ccccc2)[C@H]2c3cc(C(=O)N(C)C)n(C)c3C[C@H]2CN1C(=O)c1ccccc1`, the composite z-score was -0.0444 in assay [1]; 3.35 in assay [5]; 0.402 in [7]; -0.73 in [8]; -0.0403 in [9]; -0.0391 in assay [10]. In addition, the z-score in assay [2] is 0.16 (inactive); in [3], 0.923 (inactive); in [4], 0.462 (inactive); in assay [6] it was 0.0234 (inactive).

On to `C=C(CC1(CNP(=O)(c2ccccc2)c2ccccc2)CC1)c1ccccc1`, for which the composite z-score is -0.683 in assay [1]; 1.98 in assay [5]; -0.0934 in [7]; -0.682 in assay [8]; -0.343 in assay [9]; -0.0493 in assay [10]. In addition, the z-score in assay [2] was 0.0836 (inactive); in assay [3], 1.79 (inactive); in assay [4] it was -0.165 (inactive); in assay [6], 0.0375 (inactive).

For `CCOC(=O)[C@H]1CC=C2C(=O)Oc3ccc(Br)cc3[C@@H]21`, the composite z-score in [1] is 1.41; in [5] it was 2.61; in [7] it was -0.183; in [8] it was -0.701; in [9], 0.428; in [10], -0.249. Moreover, the z-score was -24.8 (active) in [2], -16.2 (active) in [3], -1.8 (inactive) in assay [4] and -0.369 (inactive) in assay [6].

As to `CCCc1cc2c(n1Cc1ccco1)C(C)C1CN(C(=O)c3ccccc3)C(C)(C(=O)OC)C21` (stereo not given), the composite z-score was 0.254 in assay [1]; 2.03 in [5]; 0.849 in assay [7]; 0.025 in assay [8]; 1.09 in assay [9]; 0.337 in assay [10]. The z-score was -0.0941 (inactive) in assay [2], -0.154 (inactive) in assay [3], 0.444 (inactive) in [4] and -0.773 (inactive) in [6].

`c1ccc(-c2cc3c(nc2-c2ccccc2)CCNC3)cc1`: the composite z-score in assay [1] was -0.93; in assay [5] it was -0.908; in assay [7], -0.0831; in assay [8], 0.297; in assay [9] it was -0.73; in [10], -0.238. For the same compound, the z-score in [2] was 0.52 (inactive); in assay [3] it was 0.538 (inactive); in assay [4] it was 2.17 (inactive); in assay [6] it was -0.0201 (inactive).

Consider `COc1cc2c(cc1O)C=[N+](C)CC2`, for which the composite z-score in assay [1] is -0.592; in [5], -0.496; in assay [7], 0.0571; in assay [8], 0.425; in assay [9] it was -0.102; in assay [10] it was -0.0967. Further, the z-score in [2] was -1.76 (inactive); in assay [3], -0.412 (inactive); in [4] it was -1.25 (inactive); in assay [6], -0.695 (inactive).

As to `CCOC(=O)[C@H]1CC=C2C(=O)Oc3ccccc3[C@@H]21`, the composite z-score in [1] is -0.162; in [5] it was 1.55; in assay [7] it was -0.134; in assay [8], -1.09; in assay [9] it was 0.0681; in assay [10] it was -0.174. For the same compound, the z-score in assay [2] is -1.73 (inactive); in assay [3], -5.83 (inactive); in [4], -1.99 (inactive); in [6], -0.0576 (inactive).

In the case of `COc1cc2c(cc1O)C(C)N(C)CC2` (stereo not given), the composite z-score in [1] is -0.474; in assay [5], 0.0713; in [7] it was 0.0914; in assay [8], -0.19; in assay [9], -0.245; in assay [10], 0.0841. Also, the z-score in [2] is 0.051 (inactive); in [3], -2.28 (inactive); in assay [4], -1.65 (inactive); in [6], 0.891 (inactive).
